Results as given in ChEMBL document CHEMBL3988442, “University of Dundee, Small-Polar-MMV Screening Library” (2021).
For some assays here: Potency and affinity values are given separately.

Legend:
Set-up in all cases: scale not given: direction of the effect not stated beside the values
[1] = target: Protein translocase subunit SecA (Escherichia coli (strain K12)) (UniProt P10408); experiment: Assay to Identify E. coli SecA ATPase Inhibitors; assay type: functional; details: 30 µM
[2] = target: T1, Ubiquitin-activating enzyme e1, putative (Leishmania donovani (strain BPK282A1)) (UniProt E9BSI1); experiment: Leishmania donovani Ubiquitin Activating Enzyme (LdE1); assay type: functional; details: 30 µM
T1 sequence (whole entry): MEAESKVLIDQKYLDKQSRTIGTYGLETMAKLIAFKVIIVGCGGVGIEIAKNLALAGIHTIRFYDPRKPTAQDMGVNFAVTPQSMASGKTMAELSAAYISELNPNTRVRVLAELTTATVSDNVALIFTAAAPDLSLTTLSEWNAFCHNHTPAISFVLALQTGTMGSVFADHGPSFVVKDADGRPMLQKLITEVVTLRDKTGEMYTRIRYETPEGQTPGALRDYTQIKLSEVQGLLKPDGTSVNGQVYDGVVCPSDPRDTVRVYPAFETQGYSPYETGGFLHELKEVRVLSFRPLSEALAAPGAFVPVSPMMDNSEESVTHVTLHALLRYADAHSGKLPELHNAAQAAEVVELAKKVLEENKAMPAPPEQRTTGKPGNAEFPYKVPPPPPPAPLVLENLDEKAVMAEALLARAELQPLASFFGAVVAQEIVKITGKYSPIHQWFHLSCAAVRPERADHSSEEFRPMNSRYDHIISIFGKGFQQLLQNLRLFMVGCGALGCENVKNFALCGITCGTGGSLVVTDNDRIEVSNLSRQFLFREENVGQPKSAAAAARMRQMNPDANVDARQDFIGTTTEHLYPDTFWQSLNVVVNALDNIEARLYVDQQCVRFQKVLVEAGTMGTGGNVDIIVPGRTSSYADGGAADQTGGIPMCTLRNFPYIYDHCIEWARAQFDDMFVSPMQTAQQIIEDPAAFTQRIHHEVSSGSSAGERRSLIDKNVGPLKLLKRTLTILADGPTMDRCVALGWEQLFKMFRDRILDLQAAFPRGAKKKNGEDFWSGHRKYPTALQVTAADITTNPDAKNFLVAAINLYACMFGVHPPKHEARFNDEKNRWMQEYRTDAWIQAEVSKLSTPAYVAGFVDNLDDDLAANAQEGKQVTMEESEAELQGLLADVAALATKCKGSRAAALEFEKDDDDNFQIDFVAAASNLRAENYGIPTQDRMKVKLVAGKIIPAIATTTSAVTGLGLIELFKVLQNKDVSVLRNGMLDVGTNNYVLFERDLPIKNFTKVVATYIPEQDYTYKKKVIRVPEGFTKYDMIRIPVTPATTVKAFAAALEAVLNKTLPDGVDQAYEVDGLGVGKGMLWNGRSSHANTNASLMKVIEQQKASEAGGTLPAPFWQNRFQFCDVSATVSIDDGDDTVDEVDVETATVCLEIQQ

[3] = target: AMP-activated protein kinase, AMPK (Homo sapiens) (UniProt P54646+O43741+P54619+Q9UGJ0+Q9Y478+Q13131+Q9UGI9); experiment: AMP-dependent Kinase enzyme assay. An in vitro enzyme assay that detects ADP turnover that is directly proportional to AMPK activity. This uses naive AMPK that is activated during the assay with MK-8722; assay type: functional; details: 30 µM
[4] = target: Sialic acid-binding Ig-like lectin 9 (Homo sapiens) (UniProt Q9Y336); experiment: Hs-Siglec9 ALPHAscreen SOP 20170721; details: 10 µM
Sequence of Sialic acid-binding Ig-like lectin 9 (Homo sapiens) (Q9Y336 whole entry): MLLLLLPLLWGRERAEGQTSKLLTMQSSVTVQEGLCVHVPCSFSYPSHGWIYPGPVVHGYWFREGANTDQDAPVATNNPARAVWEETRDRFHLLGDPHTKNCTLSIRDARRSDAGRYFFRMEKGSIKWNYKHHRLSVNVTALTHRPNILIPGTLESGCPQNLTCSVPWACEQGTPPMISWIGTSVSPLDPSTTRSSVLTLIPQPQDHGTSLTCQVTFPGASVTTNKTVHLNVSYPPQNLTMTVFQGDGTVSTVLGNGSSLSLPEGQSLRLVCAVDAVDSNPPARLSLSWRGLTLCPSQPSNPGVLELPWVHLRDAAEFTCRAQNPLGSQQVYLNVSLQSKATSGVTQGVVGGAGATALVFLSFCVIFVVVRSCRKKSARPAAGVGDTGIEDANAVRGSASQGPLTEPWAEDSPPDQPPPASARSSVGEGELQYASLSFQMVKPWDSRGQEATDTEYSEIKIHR

[5] = system: Trypanosoma cruzi; experiment: Trypanosoma cruzi phosphomannomutase and mannose-1-phosphate guanylyltransferase assay; assay type: functional; details: 10 µM
[6] = target: T2, Arginase-2, mitochondrial (Homo sapiens) (UniProt P78540); experiment: in vitro enzyme assay to detect the production of urea directly proportional to the activity of Arginase II; assay type: functional; details: 33.3 µM; also: in the data most compounds retested in dose-response had high values
T2 sequence (whole entry): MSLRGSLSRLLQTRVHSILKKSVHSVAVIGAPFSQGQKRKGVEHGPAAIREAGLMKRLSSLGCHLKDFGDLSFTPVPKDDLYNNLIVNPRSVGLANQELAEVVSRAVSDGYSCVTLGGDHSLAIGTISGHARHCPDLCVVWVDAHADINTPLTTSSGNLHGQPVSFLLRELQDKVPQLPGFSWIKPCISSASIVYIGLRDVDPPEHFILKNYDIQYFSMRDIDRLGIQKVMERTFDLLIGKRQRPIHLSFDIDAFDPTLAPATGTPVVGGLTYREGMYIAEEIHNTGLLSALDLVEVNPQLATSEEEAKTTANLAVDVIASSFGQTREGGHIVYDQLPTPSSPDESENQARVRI

[7] = target: T3, Proteasome subunit beta (Trypanosoma cruzi) (UniProt O96673); experiment: Trypanosoma cruzi proteasome chymotrypsin-like activity (TcProtChymo) assay.; also: in the data most compounds retested in dose-response had high values; assay type: functional; details: 9.37 µM
T3 sequence (whole entry): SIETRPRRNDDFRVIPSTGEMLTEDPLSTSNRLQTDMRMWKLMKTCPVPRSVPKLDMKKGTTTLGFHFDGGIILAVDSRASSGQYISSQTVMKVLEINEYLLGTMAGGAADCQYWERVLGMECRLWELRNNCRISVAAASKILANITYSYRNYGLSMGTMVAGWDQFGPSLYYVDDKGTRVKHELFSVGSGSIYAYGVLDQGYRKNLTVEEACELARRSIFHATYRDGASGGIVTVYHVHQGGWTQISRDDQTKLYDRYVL

[8] = organism: Homo sapiens; experiment: To identify inhibition of the IFN signalling (Jak-Stat) pathway via expression of an eGFP reporter gene under the control of an IFN-stimulated response element (ISRE) containing MxA promoter.; assay type: functional; details: 30 µM
[9] = target: T4, Tyrosyl-tRNA synthetase, putative (Trypanosoma cruzi (strain CL Brener)) (UniProt Q4DSP6); experiment: Trypanosoma cruzi tyrosyl tRNA synthetase (TcYRS) _High Tyrosine SOP; assay type: functional; details: 30 µM; also: in the data most compounds retested in dose-response had high values
T4 sequence (whole entry): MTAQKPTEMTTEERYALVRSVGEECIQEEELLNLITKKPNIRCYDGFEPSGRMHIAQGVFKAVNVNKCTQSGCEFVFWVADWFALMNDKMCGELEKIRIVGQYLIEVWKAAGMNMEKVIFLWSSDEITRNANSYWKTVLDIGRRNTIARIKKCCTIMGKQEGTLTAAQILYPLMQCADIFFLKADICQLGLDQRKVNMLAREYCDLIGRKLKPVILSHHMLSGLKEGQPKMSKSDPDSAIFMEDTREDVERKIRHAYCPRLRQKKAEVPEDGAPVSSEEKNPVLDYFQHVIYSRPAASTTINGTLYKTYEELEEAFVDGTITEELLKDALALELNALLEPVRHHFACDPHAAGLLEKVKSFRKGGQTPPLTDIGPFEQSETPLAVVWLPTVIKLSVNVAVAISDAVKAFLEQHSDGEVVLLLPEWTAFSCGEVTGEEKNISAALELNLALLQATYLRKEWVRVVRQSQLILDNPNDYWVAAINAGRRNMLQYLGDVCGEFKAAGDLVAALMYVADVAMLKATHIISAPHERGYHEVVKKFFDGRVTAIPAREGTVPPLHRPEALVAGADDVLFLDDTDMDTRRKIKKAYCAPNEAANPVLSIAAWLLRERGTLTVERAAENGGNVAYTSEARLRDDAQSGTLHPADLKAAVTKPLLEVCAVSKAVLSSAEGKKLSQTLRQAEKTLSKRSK

[10] = target: T4, Tyrosyl-tRNA synthetase, putative (Trypanosoma cruzi (strain CL Brener)); experiment: Trypanosoma cruzi tyrosyl tRNA synthetase (TcYRS) SOP; assay type: functional; details: 30 µM
[11] = target: Chromo domain-containing protein 1 (Saccharomyces cerevisiae (strain ATCC 204508 / S288c) (Baker's yeast)) (UniProt P32657); experiment: ScCHD-1 Enzyme Inhibition Assay; assay type: functional; details: 30 µM; also: in the data most compounds retested in dose-response had high values
Sequence of Chromo domain-containing protein 1 (Saccharomyces cerevisiae (strain ATCC 204508 / S288c) (Baker's yeast)) (P32657 whole entry, the tested form may be a part): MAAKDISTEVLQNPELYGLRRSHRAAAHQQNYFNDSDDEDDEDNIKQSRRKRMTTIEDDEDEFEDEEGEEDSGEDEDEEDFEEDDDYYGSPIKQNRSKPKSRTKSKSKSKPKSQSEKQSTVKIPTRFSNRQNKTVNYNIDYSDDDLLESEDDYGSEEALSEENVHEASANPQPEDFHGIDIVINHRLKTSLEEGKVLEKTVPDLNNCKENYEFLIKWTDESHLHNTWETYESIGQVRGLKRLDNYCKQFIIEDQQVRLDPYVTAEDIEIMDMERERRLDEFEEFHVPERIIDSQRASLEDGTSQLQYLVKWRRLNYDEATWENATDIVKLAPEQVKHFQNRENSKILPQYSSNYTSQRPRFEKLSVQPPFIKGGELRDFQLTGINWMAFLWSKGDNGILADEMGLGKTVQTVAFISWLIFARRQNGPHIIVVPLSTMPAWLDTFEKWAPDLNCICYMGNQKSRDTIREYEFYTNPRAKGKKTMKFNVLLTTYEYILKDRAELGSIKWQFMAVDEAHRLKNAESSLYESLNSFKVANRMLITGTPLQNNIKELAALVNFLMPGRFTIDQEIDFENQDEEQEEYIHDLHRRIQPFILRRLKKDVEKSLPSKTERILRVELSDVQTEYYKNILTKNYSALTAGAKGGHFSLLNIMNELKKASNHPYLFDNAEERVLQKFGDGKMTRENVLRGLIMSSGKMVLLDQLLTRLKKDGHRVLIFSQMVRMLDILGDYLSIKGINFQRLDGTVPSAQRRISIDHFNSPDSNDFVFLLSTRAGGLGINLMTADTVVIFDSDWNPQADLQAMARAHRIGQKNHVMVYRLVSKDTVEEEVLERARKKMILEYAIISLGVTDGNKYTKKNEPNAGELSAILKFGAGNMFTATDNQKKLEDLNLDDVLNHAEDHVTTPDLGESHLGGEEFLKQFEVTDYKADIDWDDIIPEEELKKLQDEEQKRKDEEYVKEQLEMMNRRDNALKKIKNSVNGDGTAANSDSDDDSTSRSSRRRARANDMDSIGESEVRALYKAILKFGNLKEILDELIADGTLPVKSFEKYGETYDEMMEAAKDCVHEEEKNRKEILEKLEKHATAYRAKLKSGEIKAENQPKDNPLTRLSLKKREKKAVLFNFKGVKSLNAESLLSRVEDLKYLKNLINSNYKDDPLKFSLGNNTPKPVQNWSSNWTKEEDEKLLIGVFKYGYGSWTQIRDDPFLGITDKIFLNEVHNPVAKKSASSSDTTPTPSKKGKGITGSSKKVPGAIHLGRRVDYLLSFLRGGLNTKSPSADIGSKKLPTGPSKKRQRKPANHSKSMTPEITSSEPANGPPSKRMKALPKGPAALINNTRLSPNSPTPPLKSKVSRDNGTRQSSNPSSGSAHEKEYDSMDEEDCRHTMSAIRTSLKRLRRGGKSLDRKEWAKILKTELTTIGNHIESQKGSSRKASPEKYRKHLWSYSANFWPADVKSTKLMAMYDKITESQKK

Sequence of Protein translocase subunit SecA (Escherichia coli (strain K12)) (P10408 whole entry): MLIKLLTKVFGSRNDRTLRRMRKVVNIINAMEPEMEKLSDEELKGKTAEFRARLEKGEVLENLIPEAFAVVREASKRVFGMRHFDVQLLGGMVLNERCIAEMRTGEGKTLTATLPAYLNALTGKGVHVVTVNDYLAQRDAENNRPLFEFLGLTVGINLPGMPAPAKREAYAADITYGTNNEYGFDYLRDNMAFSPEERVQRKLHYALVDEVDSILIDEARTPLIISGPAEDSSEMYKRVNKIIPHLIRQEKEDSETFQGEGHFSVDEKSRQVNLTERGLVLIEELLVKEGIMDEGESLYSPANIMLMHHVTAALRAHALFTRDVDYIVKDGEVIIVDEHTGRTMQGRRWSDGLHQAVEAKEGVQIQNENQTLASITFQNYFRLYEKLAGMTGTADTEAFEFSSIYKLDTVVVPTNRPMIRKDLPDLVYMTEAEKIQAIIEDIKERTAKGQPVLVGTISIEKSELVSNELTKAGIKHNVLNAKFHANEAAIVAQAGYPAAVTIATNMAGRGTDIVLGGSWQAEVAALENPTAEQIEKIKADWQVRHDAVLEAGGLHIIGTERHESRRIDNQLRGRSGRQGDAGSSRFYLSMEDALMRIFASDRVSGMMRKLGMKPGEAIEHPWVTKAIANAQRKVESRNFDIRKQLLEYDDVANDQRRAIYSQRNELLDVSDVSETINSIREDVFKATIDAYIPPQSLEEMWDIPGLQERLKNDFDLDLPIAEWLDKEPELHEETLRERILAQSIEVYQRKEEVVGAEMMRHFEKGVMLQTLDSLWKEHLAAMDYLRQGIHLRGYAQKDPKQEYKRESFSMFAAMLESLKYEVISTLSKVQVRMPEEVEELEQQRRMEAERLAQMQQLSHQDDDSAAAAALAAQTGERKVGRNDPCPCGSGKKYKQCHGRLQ

Structure (SMILES) | Percent Effect [1] [%] | Percent Effect [2] [%] | Percent Effect [3] [%] | Percent Effect [4] [%] | Percent Effect [5] [%] | Percent Effect [6] [%] | Percent Effect [7] [%] | Percent Effect [8] [%] | Percent Effect [9] [%] | Percent Effect [10] [%] | Percent Effect [11] [%]
Cc1ccc(CC(=O)N2CCCC(c3nc(C)cs3)C2)cn1 (configuration not stated) | -5.58 | -2.7 | -3.92 | 13.4 | -0.0929 | -0.554 | 0.539 | -13.1 | 0.99 | -6.1 | 7.44
CCOc1ccc(-c2ccnc(CC)n2)cc1C(=O)O | 0.91 | 10.8 | -5.65 | 16.4 | 2.9 | -0.476 | 20 | -11.8 | 8.99 | -2.44 | -1.49
CN1CCN(c2nc(O)c3c(-c4ccccn4)ccnc3n2)CC1 | -4.77 | 0 | 6.93 | 2.2 | -2.24 | -7.1 | 18.1 | -16.4 | 6.38 | 10.4 | -7.72
Cc1cccc2[nH]c(C3CCN(C(=O)c4ccnn4C)CC3)nc12 | -4.98 | 7.79 | 3.06 | 3.85 | -4.62 | -23.4 | 15.1 | 2.04 | 9.68 | 13.6 | -3.54
O=C(c1cnc(-c2cccs2)s1)N1CCCC(n2cccn2)C1 (configuration not stated) | -4.52 | 13.5 | 1.78 | 1.67 | -1.6 | -2 | 3.24 | 13.5 | 5.42 | 11.1 | -8.6
CN1CCCCC1c1ncc2c(n1)CCN(Cc1ccccc1Cl)C2 (configuration not stated) | 1.96 | -13.3 | 4.6 | 2.83 | 3.74 | 2.56 | 18.9 | -3.83 | 19.1 | 14.1 | 1.52
O=C(CCNC(=O)C1CCCC1)NCc1cccnc1-n1cncn1 | -4.32 | 15.8 | -2.4 | 3.19 | -1.21 | -2.88 | 9.56 | -0.451 | 14.3 | 25.9 | -0.359
O=C(Cn1ccnc1)N1C[C@@H]2CC[C@H](Oc3ccccc3Cl)[C@@H]2C1 | -7.33 | -4.05 | 13.2 | 1.9 | 0.198 | -3.94 | -1.09 | 31.6 | 0 | -1.3 | 1.94
CC(=O)N1CCCN(C(=O)c2csc(-c3ccc(C)cc3C)n2)CC1 | -4.67 | 18.9 | -3.68 | 14.8 | 7.15 | -7.58 | 5.39 | 30 | 5.94 | 23.2 | -6.02
CC1c2ncc(Cn3cncn3)n2CCN1C1CCOCC1 (configuration not stated) | -4.22 | -2.67 | -5.46 | -3.4 | -4.83 | -54.3 | 9.91 | 2.92 | 2.08 | -12.5 | -5.31
CN(Cc1ncc(-c2ccccc2)o1)CC1CCCN1c1cccnn1 (configuration not stated) | -0.973 | -26 | 3.71 | 2.54 | 7.74 | -1.9 | 1.54 | -9.54 | 2.86 | 9.41 | -9.3
CC(=O)N1CCOC(c2cc(N3CC(O)C3)nc(C)n2)C1 (configuration not stated) | -3.22 | 5.33 | 11 | -2.94 | 0.394 | 2.1 | 11.2 | 0.425 | 5.32 | 16.7 | -2.41
CN(C)c1ncccc1CNC(=O)N1CCCC1CN1CCCCC1 (configuration not stated) | -3.1 | 23.4 | -3.23 | 0.716 | -2.25 | -0.356 | 9.63 | 3.33 | 7.77 | 14.6 | -9.2
Cc1nn(C)c(C)c1C1COCCN1c1ncnc2sccc12 (configuration not stated) | -2.31 | -2.67 | -0.892 | -4.05 | -0.487 | -2.08 | 10.1 | 31.3 | 1.64 | 3.7 | -1.49
CCS(=O)(=O)c1ccccc1N1CCC(NC(=O)c2ccc[nH]2)CC1 | -4.07 | 8.11 | 1.8 | 7.6 | 6.78 | -7.95 | 2.15 | 13 | 8.91 | 18.3 | -1.36
CC(NC(=O)CCC(=O)c1cccs1)c1nnc2n1CCCCC2 (configuration not stated) | -1.87 | -2.7 | -8.57 | -0.426 | -3.06 | 5.73 | -5.39 | 10 | 3.96 | 13.4 | 2.68
c1ccc(-c2nc(CN3CCCC(Cn4cncn4)C3)no2)cc1 (configuration not stated) | -5.26 | -3.8 | 7.69 | -3.34 | -3.59 | 5.38 | 4.8 | 0.0835 | 2.08 | 7.59 | -9.44
CS(=O)(=O)N1CCCCCC1C1CCN(c2ncccc2C#N)CC1 (configuration not stated) | -0.308 | -5.26 | 9.82 | 3.04 | 6.58 | 0 | -0.668 | -7.75 | 0.49 | 0 | 2.11
Cn1ncc2c1NC(=O)CC2c1ccc(Cl)cc1Cl (configuration not stated) | -0.731 | 2.63 | 4.33 | 1.29 | -8.67 | -1.18 | 11.8 | 18 | 0 | 2.6 | -4.32
COc1ccccc1OC1(C(=O)O)CCN(c2nccnc2C)CC1 | -2.61 | 5.48 | -1.61 | 9.27 | 1.19 | -5.19 | 9.16 | -8.06 | 5.21 | 23.5 | -6.84
Cc1ccc(NC2CCN(C(=O)COCC(F)(F)F)CC2)nn1 | -6.28 | 6.33 | -2.75 | 3.15 | -1.95 | -2.37 | 10.1 | 12.1 | 2.08 | 2.53 | 3.78
O=C1NC(c2ccccc2)=N[C@@]12CC[C@@H]1CN(Cc3ccco3)C[C@@H]12 | -0.246 | 5.33 | 1.87 | -5.18 | 2.32 | -47.5 | -0.513 | 4.89 | 2.08 | -5 | -2.32
